# Activity calls are given as the source filed them.
# Experiments:
# [1] = system: Plasmodium falciparum Sir2 (PF13_0152, Sir2A); assay: Plasmodium falciparum Sir2A binding compounds – biochemical, small-molecule microarray, 635 nm fluorescence, primary screen (AID 1098); conditions: fluorescence 635 nm, higher = more signal;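 also: score merges spot fluorescence intensity with its signal-to-noise ratio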
# [2] = probe aDKK1 binding to arrayed compounds – biochemical, biotinylated probe, 635/667 nm fluorescence, primary screen (AID 1099); conditions: small-molecule microarray, higher = more signal;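 also: score merges 667nm spot fluorescence with signal to noise across triplicate slides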
# [3] = probe aCHRDL2 binding to arrayed compounds – biochemical, biotinylated probe, 635/667 nm fluorescence, primary screen (AID 1100); conditions: small-molecule microarray, higher = more signal
# [4] = change in splice reporter luminescence, either direction, cell-based, HEK293, spliceosome inhibition project, primary screen (AID 1101); conditions: HEK293 splicing luciferase reporter, 24 h, higher = more signal, called active from +8 up or from −8 down;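 also: HEK293 cells carrying a splicing-competent luciferase reporter gene; test concentration not given here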
# [5] = target: Fibroblast growth factor 10 (Homo sapiens) (UniProt O15520); assay: compounds binding fibroblast growth factor 10 – biochemical, small-molecule microarray, 635 nm fluorescence, primary screen (AID 1102); conditions: FGF10 binding, fluorescence 635 nm, higher = more signal
# [6] = system: glycogen synthase kinase-3 (GSK3A per assay name; protocol says GSK3B); assay: compounds binding glycogen synthase kinase-3 – biochemical, small-molecule microarray, 635 nm fluorescence, GSK3A, primary screen (AID 1103); conditions: fluorescence 635 nm, higher = more signal; also: the record names both GSK3A and GSK3B
# [7] = target: Epidermal growth factor receptor (Homo sapiens) (UniProt P00533); assay: compounds binding epidermal growth factor receptor – biochemical, small-molecule microarray, 635 nm fluorescence, primary screen (AID 1104); conditions: EGFR binding, higher = more signal;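 also: score merges 667 nm emission intensity with spot signal to noise over triplicate slides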
# [8] = target: Follistatin-related protein 3 (Homo sapiens) (UniProt O95633); assay: compounds binding follistatin-related protein 3 – biochemical, small-molecule microarray, 635 nm fluorescence, primary screen (AID 1105); conditions: FSTL3 binding, higher = more signal;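 also: score merges emission near 667 nm and signal to noise per printed spot across three slides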
# [9] = target: Dickkopf-related protein 1 (Homo sapiens) (UniProt O94907); assay: small molecules binding DKK1 protein – biochemical, small-molecule microarray, 635 nm fluorescence scan, primary screen (AID 1106); conditions: higher = more signal;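 also: score merges emission near 667 nm with signal to noise over three replicate slides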
# [10] = system: Inhibin beta A chain (activin A); assay: small molecules binding activin A – biochemical, small-molecule microarray, 635 nm fluorescence scan, primary screen (AID 1107); conditions: INHBA, higher = more signal;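 also: mouse activin A protein probed at 4.33 µg/mL on printed slides; score merges bound-protein fluorescence near 667 nm with spot signal-to-noise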
# [11] = system: Human papillomavirus type 1a protein E7 (residues 44-93); assay: small molecules binding HPV E7 44-93 – biochemical, small-molecule microarray, residues 44-93, 635 nm fluorescence, primary screen (AID 1108); conditions: fluorescence 635 nm, higher = more signal;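 also: E7 fragment applied at 1 µg/mL in TBST for 1 h at 4 C; score combines spot fluorescence with its signal to noise ratio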
# [12] = hepatitis C replication reporter changes, two-sided – Huh7 cells, luciferase reporter, HCV replication inhibitor project, primary screen (AID 1109); conditions: Huh7 HCV replicon luciferase reporter, 48 h; higher = more signal;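 also: huh7 hepatoma cells harbouring a luciferase neomycin HCV replicon reporter; luciferase luminescence as measure of HCV replicon replication; test concentration not given here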
# [13] = target: Left-right determination factor 2 (Homo sapiens) (UniProt O00292); assay: small molecules binding LEFTY2 protein – biochemical, small-molecule microarray, 635 nm fluorescence scan, primary screen (AID 1110); conditions: higher = more signal
# [14] = target: Calmodulin-1 (Homo sapiens) (UniProt P0DP23); assay: small molecules binding calmodulin-1 with EGTA – biochemical, small-molecule microarray, Cy5-labelled CALM1, profiling panel (AID 1111); conditions: Cy5-CALM1 binding fluorescence, higher = more signal;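 also: labelled calmodulin applied in Tris saline Tween buffer holding calcium plus EGTA and DTT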
# [15] = target: Calmodulin-1 (Homo sapiens) (UniProt P0DP23); assay: small molecules binding Ca-loaded calmodulin-1 – biochemical, small-molecule microarray, Cy5-labelled CALM1, plus calcium, artefact control for SMM control-protein annotation, profiling panel (AID 1112); conditions: Cy5-CALM1 binding fluorescence, higher = more signal;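 also: score merges spot fluorescence with signal to noise from triplicate slides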
# [16] = probe aWnt5a binding to arrayed compounds – biochemical, biotinylated probe, 635/667 nm fluorescence, primary screen (AID 1113); conditions: small-molecule microarray, higher = more signal;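 also: score merges 667 nm fluorescence intensity with signal-to-noise per printed feature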
# [17] = probe aShh binding to arrayed compounds – biochemical, biotinylated probe, 635/667 nm fluorescence, primary screen (AID 1114); conditions: small-molecule microarray, higher = more signal;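 also: probe is biotin-labelled aShh protein from a stem cell growth factor screen; measures binding of labelled protein to compounds printed on the slide; score merges feature fluorescence at 667 nm with signal-to-noise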
# [18] = probe aNog binding to arrayed compounds – biochemical, biotinylated probe, 635/667 nm fluorescence, primary screen (AID 1115); conditions: small-molecule microarray, higher = more signal;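 also: probe is biotinylated aNog protein used at 0.15 µg/mL for 1 h at 4 C; z-score combines 667 nm fluorescence of each spot with its signal to noise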
# [19] = target: Torsin-1A-interacting protein 1 (Homo sapiens) (UniProt Q5JTV8); assay: compound microarray binding of lysate hLAP1 – cell lysate, small-molecule microarray, COS7 lysate, 635/667 nm fluorescence, primary screen (AID 1116); conditions: 635 nm fluorescence, higher = more signal
# [20] = target: Alpha-bungarotoxin (Bungarus multicinctus) (UniProt P60615); assay: compounds binding labelled alpha-BTX control protein – biochemical, small-molecule microarray, Alexa647 label, 635/667 nm fluorescence, artefact control for SMM control protein annotation, profiling panel (AID 1117); conditions: alpha-BTX-A647 binding fluorescence, higher = more signal
# Chain of Alpha-bungarotoxin (Bungarus multicinctus) (P60615 whole entry, looked up): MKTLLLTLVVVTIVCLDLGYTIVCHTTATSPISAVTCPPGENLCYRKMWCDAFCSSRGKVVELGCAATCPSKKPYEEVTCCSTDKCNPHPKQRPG
# Chain of Dickkopf-related protein 1 (Homo sapiens) (O94907 whole entry, looked up): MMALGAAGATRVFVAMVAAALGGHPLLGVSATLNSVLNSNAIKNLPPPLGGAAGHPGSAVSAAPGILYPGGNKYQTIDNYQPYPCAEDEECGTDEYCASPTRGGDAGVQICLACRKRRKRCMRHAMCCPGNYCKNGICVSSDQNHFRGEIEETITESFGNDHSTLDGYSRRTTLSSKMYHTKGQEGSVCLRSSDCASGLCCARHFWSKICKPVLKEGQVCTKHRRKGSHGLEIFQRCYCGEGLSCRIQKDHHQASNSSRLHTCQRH
# Chain of Torsin-1A-interacting protein 1 (Homo sapiens) (Q5JTV8 whole entry, looked up): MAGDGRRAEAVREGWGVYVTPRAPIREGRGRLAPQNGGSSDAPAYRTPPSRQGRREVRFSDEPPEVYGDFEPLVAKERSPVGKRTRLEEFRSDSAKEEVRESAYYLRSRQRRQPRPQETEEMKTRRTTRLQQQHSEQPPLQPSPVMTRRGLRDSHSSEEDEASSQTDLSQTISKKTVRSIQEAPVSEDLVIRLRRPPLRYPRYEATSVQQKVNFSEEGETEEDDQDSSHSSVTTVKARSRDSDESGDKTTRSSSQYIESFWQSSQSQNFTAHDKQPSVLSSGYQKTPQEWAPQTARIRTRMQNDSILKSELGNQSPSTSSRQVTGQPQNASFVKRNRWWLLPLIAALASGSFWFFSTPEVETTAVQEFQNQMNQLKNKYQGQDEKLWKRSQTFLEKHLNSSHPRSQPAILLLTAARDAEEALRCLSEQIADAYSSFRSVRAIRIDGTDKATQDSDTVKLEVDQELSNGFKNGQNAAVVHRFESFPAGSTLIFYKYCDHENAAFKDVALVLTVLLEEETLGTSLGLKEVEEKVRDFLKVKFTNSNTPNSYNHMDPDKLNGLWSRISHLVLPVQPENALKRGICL
# Chain of Follistatin-related protein 3 (Homo sapiens) (O95633 whole entry, looked up): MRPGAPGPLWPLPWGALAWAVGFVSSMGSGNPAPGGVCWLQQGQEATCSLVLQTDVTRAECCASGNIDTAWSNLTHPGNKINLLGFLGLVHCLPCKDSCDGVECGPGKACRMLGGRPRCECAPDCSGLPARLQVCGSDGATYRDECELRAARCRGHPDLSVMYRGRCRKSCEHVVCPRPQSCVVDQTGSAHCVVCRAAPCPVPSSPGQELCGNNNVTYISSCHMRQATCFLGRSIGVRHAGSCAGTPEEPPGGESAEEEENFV
# Chain of Epidermal growth factor receptor (Homo sapiens) (P00533 whole entry, looked up): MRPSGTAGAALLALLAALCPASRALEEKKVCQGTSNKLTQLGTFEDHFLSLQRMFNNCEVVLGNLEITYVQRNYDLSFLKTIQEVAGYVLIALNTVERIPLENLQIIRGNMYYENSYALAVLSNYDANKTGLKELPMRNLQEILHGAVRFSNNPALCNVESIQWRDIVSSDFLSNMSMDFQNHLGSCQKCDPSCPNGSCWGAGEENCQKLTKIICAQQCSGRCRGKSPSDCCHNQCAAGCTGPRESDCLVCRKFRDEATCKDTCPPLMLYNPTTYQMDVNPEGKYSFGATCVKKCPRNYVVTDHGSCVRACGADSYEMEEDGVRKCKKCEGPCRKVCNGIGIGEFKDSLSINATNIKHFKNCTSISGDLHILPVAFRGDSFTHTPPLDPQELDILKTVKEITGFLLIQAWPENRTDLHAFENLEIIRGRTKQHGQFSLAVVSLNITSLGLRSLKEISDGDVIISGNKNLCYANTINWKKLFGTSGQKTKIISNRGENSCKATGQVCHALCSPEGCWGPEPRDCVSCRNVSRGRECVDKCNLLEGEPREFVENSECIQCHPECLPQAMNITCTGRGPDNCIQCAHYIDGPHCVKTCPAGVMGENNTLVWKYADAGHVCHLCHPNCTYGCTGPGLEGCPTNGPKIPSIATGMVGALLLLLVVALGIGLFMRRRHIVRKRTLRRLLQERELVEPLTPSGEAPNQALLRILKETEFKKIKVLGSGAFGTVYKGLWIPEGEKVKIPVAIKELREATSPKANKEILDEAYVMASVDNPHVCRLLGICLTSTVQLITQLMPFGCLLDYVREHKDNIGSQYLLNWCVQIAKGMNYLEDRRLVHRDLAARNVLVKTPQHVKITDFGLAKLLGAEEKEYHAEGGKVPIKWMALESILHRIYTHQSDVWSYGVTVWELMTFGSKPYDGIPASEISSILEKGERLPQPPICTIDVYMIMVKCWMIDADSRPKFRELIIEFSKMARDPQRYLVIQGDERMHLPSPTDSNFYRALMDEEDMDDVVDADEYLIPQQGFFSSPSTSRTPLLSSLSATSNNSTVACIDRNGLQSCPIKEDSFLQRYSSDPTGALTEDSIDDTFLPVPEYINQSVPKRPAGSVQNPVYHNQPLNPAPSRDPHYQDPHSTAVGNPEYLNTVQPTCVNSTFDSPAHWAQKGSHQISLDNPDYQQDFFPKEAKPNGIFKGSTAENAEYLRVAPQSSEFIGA
# Chain of Left-right determination factor 2 (Homo sapiens) (O00292 whole entry, looked up): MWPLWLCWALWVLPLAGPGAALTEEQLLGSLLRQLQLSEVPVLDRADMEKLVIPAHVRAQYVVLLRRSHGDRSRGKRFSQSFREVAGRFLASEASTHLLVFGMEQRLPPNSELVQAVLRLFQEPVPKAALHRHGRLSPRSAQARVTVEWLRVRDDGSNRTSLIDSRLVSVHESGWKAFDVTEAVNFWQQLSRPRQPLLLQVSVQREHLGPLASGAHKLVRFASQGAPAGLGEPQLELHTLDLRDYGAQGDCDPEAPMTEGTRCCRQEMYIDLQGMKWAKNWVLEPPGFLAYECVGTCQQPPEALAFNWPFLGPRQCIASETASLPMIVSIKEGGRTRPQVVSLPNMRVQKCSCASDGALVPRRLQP
# Chain of Fibroblast growth factor 10 (Homo sapiens) (O15520 whole entry, looked up): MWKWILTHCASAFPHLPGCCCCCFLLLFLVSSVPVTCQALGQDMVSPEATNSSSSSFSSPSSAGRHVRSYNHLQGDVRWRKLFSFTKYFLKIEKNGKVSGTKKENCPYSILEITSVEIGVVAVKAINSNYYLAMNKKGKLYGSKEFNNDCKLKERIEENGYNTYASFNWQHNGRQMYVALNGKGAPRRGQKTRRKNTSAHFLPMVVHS
SMILES,composite z-score [1],composite z-score [2],composite z-score [3],z-score [4],composite z-score [5],composite z-score [6],composite z-score [7],composite z-score [8],composite z-score [9],composite z-score [10],composite z-score [11],z-score [12],composite z-score [13],composite z-score [14],composite z-score [15],composite z-score [16],composite z-score [17],composite z-score [18],composite z-score [19],composite z-score [20]
CC(C)[C@@H](CO)NC(=O)[C@H]1[C@@H](c2ccccc2)N(c2ccccc2)O[C@@H]1C,0.008,-0.343,-0.343,-0.18 (inactive),-0.123,-0.418,-0.0881,-0.218,0.227,0.197,0.0503,0.0505,0.28,-0.31,-0.354,-0.148,-0.186,-0.181,0.382,0.0366
CCCC#C[Si](O[C@H](CC)c1cn([C@H](CO)Cc2ccccc2)nn1)(C(C)C)C(C)C,0.947,0.111,-0.467,-0.118 (inactive),0.955,0.379,0.371,1.15,0.82,-0.253,1.08,-0.256,0.728,0.486,-0.0381,0.0597,-0.0866,0.26,0.761,0.701
CC(C)C[C@@H]1NC(=O)[C@@H]2C[C@H](C(=O)NCCCCCN)[C@H](c3cccc(OCCO)c3)N2C1=O,1.44,-0.0704,0.527,-1.08 (inactive),0.272,0.685,-0.26,0.627,0.387,0.842,0.828,-0.352,0.197,1.36,0.615,-0.0896,-0.153,-0.282,1.36,0.417
COCCOC(=O)N1C(=O)[C@@]2(c3cc(C#CCCO)ccc31)[C@H](c1ccc(OCCO)cc1)N1[C@H](c3ccccc3)[C@H](c3ccccc3)OC(=O)[C@H]1[C@@H]2C(=O)N1CCN(c2ncccn2)CC1,0.732,-0.104,0.27,0.319 (inactive),1.03,1.31,0.629,1.39,0.783,0.845,1.37,-1.46,0.781,1.33,-0.243,-0.131,-0.0035,-0.483,0.398,0.582
COC(=O)[C@@]1(Cc2ccc(OC)cc2)[C@H]2c3cc(C(=O)N4CCCC4)n(Cc4ccc(OC)c(OC)c4)c3C[C@H]2CN1C(=O)c1ccccc1,1.04,1.56,0.9,-1.81 (inactive),0.784,1.17,1.34,1.42,0.56,1.01,1.39,-1.72,0.381,2.16,0.811,-0.158,-0.008,0.162,0.371,0.381
COCC(=C=CC[C@H](O)c1ccccc1OCCO)C[C@H](O)c1cc(Cl)cc(Cl)c1O,0.588,-0.141,-0.0448,-0.705 (inactive),1.62,0.702,-0.0335,0.897,-0.0154,0.282,1.31,-4.43,0.223,0.068,-0.596,0.0357,0.207,0.464,0.743,1.08
C=CCNC(=O)[C@H]1[C@@H]2C(=O)O[C@@H](c3ccccc3)[C@@H](c3ccccc3)N2[C@@H](c2ccc(OCCO)cc2)[C@]12C(=O)N(C(=O)OCCOC)c1ccccc12,1.57,0.192,0.299,-1.04 (inactive),0.942,1.31,0.461,1.25,0.497,0.247,0.379,-1.49,0.666,1.06,0.0523,-0.14,-0.0056,-0.0681,0.985,1.66
COc1ccc([C@H]2OC[C@@H]3CC4(CC=CC4)C(=O)N32)cc1,0.165,-0.231,-0.147,-0.297 (inactive),0.93,0.784,1.04,1.31,1.42,1.25,0.659,0.0751,0.935,-1.18,-1.99,-0.124,-0.0146,-0.196,-0.251,0.144
[N-]=[N+]=NCc1ccccc1[C@@H]1OC(c2ccc(OCCCO)cc2)=N[C@]1(Cc1ccccc1N=[N+]=[N-])C(=O)N1CCOCC1,0.814,1.22,1.35,0.783 (inactive),1.33,1.3,0.248,0.783,0.231,0.73,0.841,-1.56,0.404,1.97,0.995,0.334,0.686,2.35,1.44,1.82
C=C(/C(=C/C[C@@H](OC(C)=O)c1ccc(OCCO)cc1)c1cnc2ccccc2c1)C(C)C,1.2,-0.229,0.0459,-0.837 (inactive),0.528,-0.0912,-0.103,0.77,0.218,1.5,1.32,-1.19,0.49,-0.196,-0.541,-0.091,0.111,0.0541,0.113,0.249
[N-]=[N+]=NCc1ccccc1[C@@H]1OC(c2ccc(OCCCO)cc2)=N[C@]1(CCS(=O)(=O)c1ccccc1)C(=O)NCc1ccccc1,1.54,1.14,0.993,-0.392 (inactive),1.25,1.26,0.274,0.869,0.494,1.07,0.512,-1.78,0.526,1.02,0.222,0.301,0.487,2.12,0.142,2.18

# Reference: PubChem BioAssay
